A short description of assay [1]: inhibitors of TNFa-induced NFkB p65 translocation, primary screen, imaging, HUVEC, MLSMR starter and 10KST1 sets (AID 438;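 active = inhibition above 20% together with a positive visual image hit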;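 note: compound added about 3h40 before a 20 min TNFalpha stimulation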;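 for inhibition: signal is the nuclear over cytoplasmic p65 intensity ratio per well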). To be noted: HUVEC TNFa-induced p65 nuclear translocation; cell count: measured here: nuclei count (cytotoxicity indicator), at 2.08 µM; inhibition: at 2 µM, stronger effect = higher value, 0% TNFa-plus-vehicle, 100% no-TNFa wells.
A short description of assay [2]: reduction of polyQ htt aggregates in cells – imaging, exon1htt(103Q)mCFP cells, high-content imaging, primary screen (AID 483;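 active = visual image review flags a hit and inhibition of aggregation exceeds 20%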;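 note: compound exposure lasted 3 days before fixation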;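 for nuclei count: percent of the per-plate median nuclei count of sample wells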). To be noted: exon1htt(103Q)mCFP cell line, aggregate imaging, at 2 µM; inhibition of aggregation: stronger effect = higher value; nuclei count: measured here: cell count, toxicity.
A short description of assay [3]: endothelial E-selectin expression blockers – imaging, HUVEC, immunofluorescence, MLSMR starter and 10KST1 sets, primary screen (AID 487;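 active = visually confirmed hit in the image check and inhibition above 20%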;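 for inhibition: signal is fraction of cell area covered by stained E-selectin grains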;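 for nuclei count: 100% = median nuclei count of all wells on the same plate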). The note with it: HUVEC TNFalpha-induced E-selectin immunofluorescence imaging, at 2 µM; inhibition: stronger effect = higher value; nuclei count: measured here: cell number, toxicity.
In assay [4] the target is Voltage-gated potassium channel subunit beta-2 (Rattus norvegicus) (UniProt P62483). The assay is described as follows: inhibitors of rat Kvbeta2 reductase activity – biochemical, NADPH fluorescence, primary screen (AID 622;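 active = fluorescence slope higher than the sample average by over 3 SD, cut at about -0.22 in these data, passing the limit was not always enough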;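 note: slope of raw intensity against log time taken from 70 to 1610 s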). To be noted: recombinant KvBeta, 4-cyanobenzaldehyde reduction, at 10 µM, stronger effect = higher value.
The target is the same in assay [5]. The assay is described as follows: enhancers of rat Kvbeta2 NADPH turnover – biochemical, NADPH fluorescence, primary screen (AID 623;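 active = NADPH fluorescence slope more negative than the mean of all samples by about 3 SD, 99.7% confidence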;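 note: fluorescence intensity change per second fitted from 20 to 320 s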). The note with it: Recombinant KvBeta, NADPH fluorescence decrease slope, 10 min; at 10 µM; stronger effect = lower value.
The target of assay [6] is Alpha-2C adrenergic receptor (Homo sapiens) (UniProt P18825). The assay can be described thus: compounds altering alpha2C-coupled GIRK flux – cell-based, HEK293 alpha2C/GIRK1/2, thallium flux, primary screen (AID 624).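 Note: slope of fluorescence ratio to pre-addition baseline per second over 15 to 24 s.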 The note with it: thallium flux BTC fluorescence, at 10 µM, actives lie on both sides.
Assay [7] can be described thus: blockers of RIG-like receptor reporter activation – cell-based, Sendai virus stimulus, luciferase, 10K MLSCN set, TLR/RLR signaling modifier project, primary screen (AID 602276;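 active = inhibition at or above 50% at 10 µM; inactive = inhibition below 50%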;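 note: firefly luciferase from ISG56 promoter only with Renilla not read in this screen; 0% = Sendai virus plus DMSO and 100% = medium plus DMSO without virus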). To be noted: HEK293 RL24 IRF3 luciferase reporter, at 10 µM, stronger effect = higher value. A general note: A reporter such as luciferase makes a cellular process visible.
The nature of assay [8]: TLR3 IRF3 reporter activation blockers – cell-based, poly I:C stimulus, luciferase, 10K MLSCN set, primary screen (AID 602277;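 active = inhibition of the reporter signal at or above 50%; inactive = inhibition below 50%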). To be noted: HEK293-TLR3 RL24 IRF3 luciferase reporter, at 10 µM, stronger effect = higher value.

Active and inactive are the calls of the source.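 Rule for the calls, unless noted: active = fluorescence slope after compound addition differing from the mean of all screened samples at 99.7% confidence, in either direction; inactive = the rest.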

Consider nine compounds from PubChem BioAssay.

Chain of Alpha-2C adrenergic receptor (Homo sapiens) (P18825 whole entry, looked up): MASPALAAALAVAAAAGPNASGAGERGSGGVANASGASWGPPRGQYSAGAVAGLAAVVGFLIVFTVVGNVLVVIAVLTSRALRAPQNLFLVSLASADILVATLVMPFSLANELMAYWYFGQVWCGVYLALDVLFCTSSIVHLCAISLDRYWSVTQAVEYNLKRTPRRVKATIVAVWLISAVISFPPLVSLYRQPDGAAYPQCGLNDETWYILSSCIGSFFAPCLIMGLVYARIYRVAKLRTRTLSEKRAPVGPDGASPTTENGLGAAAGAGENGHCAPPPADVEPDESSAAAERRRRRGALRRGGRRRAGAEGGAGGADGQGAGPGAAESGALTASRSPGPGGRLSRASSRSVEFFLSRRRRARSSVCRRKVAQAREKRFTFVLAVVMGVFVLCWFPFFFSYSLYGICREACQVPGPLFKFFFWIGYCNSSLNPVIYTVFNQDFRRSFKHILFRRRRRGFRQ
Chain of Voltage-gated potassium channel subunit beta-2 (Rattus norvegicus) (P62483 whole entry, looked up): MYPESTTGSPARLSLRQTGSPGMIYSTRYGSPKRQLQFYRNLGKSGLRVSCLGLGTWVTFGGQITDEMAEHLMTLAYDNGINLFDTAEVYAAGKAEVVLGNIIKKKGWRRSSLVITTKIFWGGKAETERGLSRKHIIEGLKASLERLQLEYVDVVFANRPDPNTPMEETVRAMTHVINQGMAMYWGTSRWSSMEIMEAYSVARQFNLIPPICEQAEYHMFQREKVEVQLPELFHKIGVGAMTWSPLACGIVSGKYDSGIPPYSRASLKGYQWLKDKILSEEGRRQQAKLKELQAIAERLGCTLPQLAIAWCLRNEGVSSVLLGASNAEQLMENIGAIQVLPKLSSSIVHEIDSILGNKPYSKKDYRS

Turning to `CC(C)C(NC(=O)c1ccccc1NC(=O)c1ccco1)C(=O)O` (centres undefined), in assay [1], the cell count is 368. The inhibition (in general, the drop in the measured response relative to a control, in per cent) is 1.7% (inactive) in assay [1], -32.6% (inactive) in assay [3], 19% (inactive) in assay [7] and 21.5% (inactive) in assay [8]. The inhibition of aggregation in assay [2] is -3.4% (inactive). Also, the nuclei count was 103% in assay [2] and 115% in assay [3]. In assay [4], the fluorescence slope was -0.622 (inactive). Moreover, the NADPH fluorescence slope in assay [5] was -3.3e-05 (inactive). For the same compound, the slope in assay [6] is 0.00599 (inactive).

Consider `CCOC(=O)c1c(C)n(OCc2ccccc2)c2ccc3c(no[n+]3[O-])c12`, for which, in assay [1], the cell count amounted to 437. Further, the inhibition in assay [1] was 4% (inactive); in assay [3], 8.8% (inactive); in assay [7], 2.55% (inactive); in assay [8] it was 13.2% (inactive). Moreover, the inhibition of aggregation in assay [2] was 2.1% (inactive). Also, the nuclei count came out at 104% in assay [2] and 111% in assay [3]. The fluorescence slope in assay [4] is -0.484 (inactive). Also, in assay [5], the NADPH fluorescence slope is -1e-05 (inactive). In addition, in assay [6], the slope is 0.00638 (inactive).

Consider `COc1ccc(OC)c2[nH]c(=O)c(CCNC(=O)C(C)C)cc12`, for which the cell count in assay [1] was found to be 629. Moreover, the inhibition is -21.1% (inactive) in assay [1], -27.3% (inactive) in assay [3], -3.11% (inactive) in assay [7] and 9.79% (inactive) in assay [8]. In assay [2], the inhibition of aggregation is 7.9% (inactive). The nuclei count in assay [2] came out at 79.4%; in assay [3] it was 112%. In assay [4], the fluorescence slope is -0.56 (inactive). The NADPH fluorescence slope in assay [5] was -1.8e-05 (inactive). For the same compound, in assay [6], the slope is 0.00598 (inactive).

For `COc1ccc(C(=O)Nc2ccccc2C(=O)NCCN2CCOCC2)cc1`, the cell count in assay [1] is 462. In addition, the inhibition in assay [1] is -2.2% (inactive); in assay [3] it was -23.5% (inactive); in assay [7], -23.4% (inactive); in assay [8], -25.1% (inactive). Also, in assay [2], the inhibition of aggregation was -3.2% (inactive). Besides, the nuclei count in assay [2] was found to be 98.2%; in assay [3] it was 103%. In addition, in assay [4], the fluorescence slope was -0.429 (inactive). Moreover, the NADPH fluorescence slope in assay [5] was -1.1e-05 (inactive). Further, the slope in assay [6] was 0.00486 (inactive).

On to `Cc1nnc(SCC(=O)NCc2ccccc2)s1`, for which the cell count in assay [1] amounted to 513. Besides, the inhibition in assay [1] is -11.9% (inactive); in assay [3] it was 10.5% (inactive); in assay [7] it was 1.7% (inactive); in assay [8], 30.9% (inactive). In addition, the inhibition of aggregation in assay [2] is 27.7% (inactive). Moreover, the nuclei count in assay [2] stood at 78.7%; in assay [3] it was 120%. For the same compound, the fluorescence slope in assay [4] was -0.447 (inactive). Also, in assay [5], the NADPH fluorescence slope was -2.7e-05 (inactive). Further, in assay [6], the slope is 0.00344 (inactive).

For `COc1ccc(/C(O)=C2/C(=O)C(=O)N(CCCN(C)C)C2c2ccc(Cl)cc2)cc1OC` (centres undefined), in assay [1], the cell count turned out to be 332. The inhibition is 4.5% (inactive) in assay [1], -11.6% (inactive) in assay [3], 12.7% (inactive) in assay [7] and 10.6% (inactive) in assay [8]. Moreover, the inhibition of aggregation in assay [2] is -28.5% (inactive). The nuclei count was found to be 122% in assay [2] and 112% in assay [3]. Besides, in assay [4], the fluorescence slope was -0.527 (inactive). Further, the NADPH fluorescence slope in assay [5] was -3.6e-05 (inactive). Moreover, the slope in assay [6] is 0.00513 (inactive).

`Cc1cc(C)n2nc(S(=O)(=O)N(C)c3ccccc3)nc2n1`: in assay [1], the cell count came to 679. Also, the inhibition was -2.6% (inactive) in assay [1], -66.9% (inactive) in assay [3], 7.86% (inactive) in assay [7] and 34.2% (inactive) in assay [8]. In addition, in assay [2], the inhibition of aggregation was 16.2% (inactive). In addition, the nuclei count in assay [2] was 102%; in assay [3], 114%. Besides, the fluorescence slope in assay [4] is -0.568 (inactive). In assay [5], the NADPH fluorescence slope is -5.7e-05 (inactive). The slope in assay [6] is 0.00717 (inactive).

Turning to `CCOC(=O)C1=C(C)N(C)C(=O)NC1c1ccccc1OC` (centres undefined), in assay [1], the cell count turned out to be 692. Besides, the inhibition was -11.4% (inactive) in assay [1], 50.2% (inactive) in assay [3], 16.2% (inactive) in assay [7] and 33.7% (inactive) in assay [8]. The inhibition of aggregation in assay [2] is -20.9% (inactive). The nuclei count in assay [2] is 92.6%; in assay [3], 93.2%. In assay [4], the fluorescence slope is -0.4 (inactive). The NADPH fluorescence slope in assay [5] was -1.2e-05 (inactive). The slope in assay [6] was 0.00553 (inactive).

Consider `CN(CC(=O)O)S(=O)(=O)c1cc(Cl)ccc1Cl`, for which the cell count in assay [1] is 416. Also, the inhibition in assay [1] was 3.5% (inactive); in assay [3] it was -8.7% (inactive); in assay [7] it was -11.4% (inactive); in assay [8], -16.7% (inactive). Besides, the inhibition of aggregation in assay [2] is -0.4% (inactive). For the same compound, the values for the nuclei count in assay [2] and in assay [3] were 111% and 101%, respectively. The fluorescence slope in assay [4] is -0.437 (inactive). Also, in assay [5], the NADPH fluorescence slope is -5e-05 (inactive). The slope in assay [6] was 0.0044 (inactive).
